# PNC inhibitor: High Content Assay for Compounds that inhibit the Assembly of the Perinucleolar Compartment | hit rate 3.1% among 140,000 | PC3M PTB-GFP, PNC prevalence imaging, 16 h; stronger effect = lower value | activity change (PNC), negative = inhibition, % at 10 µM | AID 2417, 2010;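 active = readout at or below -70, meaning at least 70% loss of cells showing the perinucleolar compartment, a nuclear body marking cancer cells; inconclusive = readout between -30 and a set limit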
#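 Read-out is percentage of cells bearing a perinucleolar compartment, from automated 20x imaging of fixed, Hoechst-stained PC3M PTB-GFP cells. Cells were seeded 4 h, then exposed 16 h to compound (23 nl of library stock) in duplicate plates.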
# HPGD inh: qHTS Assay for Inhibitors of HPGD (15-Hydroxyprostaglandin Dehydrogenase). hit rate 4.3% among 150,000. Potency, µM, most hits filed as inhibitors. purified HPGD, NADH fluorescence kinetic, PGE2 substrate. AID 894, 2007
#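 NADH formation kinetics: reaction with 30 uM PGE2 and 1 mM NAD+ (final), 20 nM enzyme, Tris-HCl pH 8 with Tween 20, after 15 min compound preincubation at room temperature. Fluorescence change, last versus first of five reads.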
# HTT ATP protect: qHTS Multiplex Assay to Identify Dual Action Probes in a Cell Model of Huntington: Cytoprotection (ATP) | hit rate 0.14% among 230,000 | Potency, µM (titrated, usually from 56.4 µM), actives largely listed as activators | PC12 HTT-Q103 induced, cytoprotection, ATP luminescence, 40 h; active = well fitted curve in the direction sought with a large enough effect; inconclusive = small, poorly fitted or top-dose-only effect, or another doubt; inactive = no such curve, though single readings can be large; an effect the other way counts as inactive or inconclusive; note: nearly all actives have a fitted effect of over 45% in size
#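 Huntington model: PC12 line, ecdysone-inducible HTTQ103 exon1–GFP, tebufenozide 100 nM. Test articles in a dose series. Endpoint luminescence from cellular ATP.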
# RGS12 GoLoco inh: qHTS Assay for Inhibitors of RGS12 GoLoco Motif Activity (Red Fluorophore); Gai1:RGS12 GoLoco peptide FP, rhodamine, 10 min; Guanine nucleotide-binding protein G(i) subunit alpha-1 (Homo sapiens), P63096; AID 880, 2007; hit rate 0.44% among 230,000; Potency, µM (titrated, usually from 61.6 µM), hits mostly inhibitors; active = well fitted inhibition curve with a large enough effect, not every such curve was filed as active; inactive = no such curve, though single readings can be large or run the other way; note: nearly all actives have a fitted effect of over 30% in size
# Target sequence (P63096 whole entry, looked up): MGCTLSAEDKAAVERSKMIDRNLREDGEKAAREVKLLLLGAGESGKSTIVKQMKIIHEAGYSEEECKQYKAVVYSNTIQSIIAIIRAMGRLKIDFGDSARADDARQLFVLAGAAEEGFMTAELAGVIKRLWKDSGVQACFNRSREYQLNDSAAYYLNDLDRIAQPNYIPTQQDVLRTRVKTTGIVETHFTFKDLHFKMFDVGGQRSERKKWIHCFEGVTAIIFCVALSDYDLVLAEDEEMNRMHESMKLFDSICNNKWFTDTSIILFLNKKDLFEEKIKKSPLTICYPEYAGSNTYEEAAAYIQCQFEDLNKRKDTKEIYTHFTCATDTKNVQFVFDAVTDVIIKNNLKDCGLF
# ALDH1A1 block: qHTS Assay for Inhibitors of Aldehyde Dehydrogenase 1 (ALDH1A1); Potency, µM (top dose mostly 75.3 µM), usual class: inhibitors; AID 1030, 2008; hit rate 7.3% among 220,000; Purified ALDH1A1, NADH fluorescence, propionaldehyde substrate
# HttQ103 aggreg: qHTS Multiplex Assay to Identify Dual Action Probes in a Cell Model of Huntington: Aggregate Formation (GFP); PC12 HttQ103-GFP aggregates, Acumen cytometry, 40 h; Potency, µM (highest dose often 46.1 µM), most hits filed as inhibitors; hit rate 1.1% among 220,000; active = well fitted curve in the direction sought with a large enough effect; inconclusive = small, poorly fitted or top-dose-only effect, or another doubt; inactive = no such curve, though single readings can be large; an effect the other way counts as inactive or inconclusive; note: nearly all actives have a fitted effect of over 60% in size
#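 Steps: seed 1500 PC12 HTTQ103-GFP cells/well; add tebufenozide, 100 nM final; add compound titration; add ATPLite reagent; quantify GFP aggregates by laser scanning cytometry.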
# A number is an active result; - = inactive; ? = inconclusive; . = no result given; ! = not confirmed by another sample; [ ] = remark or other dose. This is a sample that favours compounds with a hit; in the whole collection about 11% have one here. Unless noted, calls come from the whole dose curve; as a rule, active = well fitted inhibition curve with a large enough effect (not every such curve was filed as active); inconclusive = small, poorly fitted or top-dose-only effect, or another doubt; inactive = no such curve, though single readings can be large or run the other way.
SMILES,PNC inhibitor,HPGD inh,HTT ATP protect,RGS12 GoLoco inh,ALDH1A1 block,HttQ103 aggreg
CC(C)(C)c1ccc(-c2noc(CCC(=O)NCC3CCCO3)n2)cc1 (stereo not given),-,12.6µM,-,-,-,?
CNC(=S)NNC(=O)c1cccc(C(F)(F)F)c1,-,-,-[10 µM],-,-,-
Cc1ccc(CN2C(=O)c3ccccc3C2C(=O)NCc2cccnc2)cc1 (stereo not given),-,-,-,-,-,-
COc1cccc(-c2nc(NC(C)(C)C)c3ccccc3n2)c1O,-,.,-,.,?,35µM
Cc1cc(C(=O)COc2ccccc2C(N)=O)c(C)n1C1CC1,.,.,-,-,?,-
COc1ccc(S(=O)(=O)n2nc(-c3cc(OC)c(OC)c(OC)c3)cc2N)cc1OC,-,-,-,-,-,-
CC1CCc2c(sc(NC(=O)C3CCCO3)c2C#N)C1 (stereo not given),.,.,.,-,?,-
O=C(CSc1nc(-c2ccc(F)cc2)cs1)N1CCN(C(=O)c2ccco2)CC1,-,?,-,-,14µM,-
CCCCCCN,.,-,-,28µM,-,.
Cc1ccc(CSCC(=O)NCc2ccc3c(c2)OCO3)cc1,.,.,-[10 µM],-,.,-[9.22 µM]
COC1=C(Nc2ccc(O)cc2)C(=O)c2ccccc2C1=O,-,28.2µM,-[10 µM],-,17.8µM,-
COc1ccc(OC)c(C(=O)CN2CCN(S(=O)(=O)c3ccc(Br)cc3)CC2)c1,-,-,-,-,1.6µM,?
O=C(CSc1nnc2scc(-c3ccccc3)n12)N1CCCc2ccccc21,-,-,-,-,11.2µM,-
CCCCCCn1c(CN2CCN(C(=O)c3ccco3)CC2)nc2c1c(=O)n(C)c(=O)n2C,-121.7,-,-,-,1.26µM,-
Cc1ccccc1N1C(=O)CC(Sc2nnc(-c3ccccc3)o2)C1=O (stereo not given),-,-,-,-,7.9µM,22µM
O=C(NC12CC3CC(CC(C3)C1)C2)c1cc([N+](=O)[O-])ccc1N1CCOCC1,.,.,-[10 µM],-,13µM,-[9.22 µM]
CCn1cc(C(=O)NCc2ccco2)c(=O)c2cc(S(=O)(=O)N3CCCCCC3)ccc21,?,-,-[10 µM],-,8.9µM,13µM
COC(=O)c1ccc(C(NC(=O)OCc2ccccc2)/C(=C/[C@@H](C)C(=O)N(C)C)c2cccnc2)cc1 (stereo not given in full),.,-,-,-,-,.
Cc1ccc(C(=O)OCC(=O)c2c[nH]c3ccccc23)cc1NC(=O)c1ccco1,.,.,?,-,-,-
COc1cccc(N2C(=O)CC(N3CCN(CCN=CC4=C(O)CC(C)(C)CC4=O)CC3)C2=O)c1 (stereo not given),.,.,-[10 µM],-,?,-[9.22 µM]
N#CC(=C=[N-])c1nc2ccccc2nc1-[n+]1cccc(NC(=O)c2ccccc2)c1,.,.,-[10 µM],-,14.1µM!,-[9.22 µM]
O=C1c2cccc3cccc(c23)C(=O)N1OS(=O)(=O)c1ccc(Cl)cc1,-,?,-[10 µM],-,?,-
Cc1onc(-c2ccccc2Cl)c1C(=O)Nc1sc2c(c1C#N)CCC2,-,?,-[10 µM],-,?,11µM
Cc1nc(C)c(C(=O)C2=C(O)C(=O)N(CCN(C)C)C2c2ccccc2)s1 (stereo not given),?,-,-,-,-,-
CC(=O)Cc1nsc(Nc2ccc3c(c2)OCCO3)n1,?,20µM,-,-,3.16µM,-
SMILES,PNC inhibitor,HPGD inh,HTT ATP protect,RGS12 GoLoco inh,ALDH1A1 block,HttQ103 aggreg
CC(C)CC(C(=O)OCC(=O)c1c(N)n(C)c(=O)n(C)c1=O)N1C(=O)C2CC=CCC2C1=O (stereo not given),.,.,-,-,-,-
Cc1oc2c(c1C(=O)Nc1cccc(C(=O)O)c1)CCCC2,-107.7,-,-,-,-,-
CCCCSc1ccc(NC(=O)c2cccnc2)cc1,-,-,-,-,-,-
CCc1ccnc(NS(=O)(=O)c2ccc3c(c2)CCO3)c1,.,.,-[10 µM],-,-,-[9.22 µM]
Cc1nn(C)cc1C(C)NCc1c(C(=O)N2CCCCCCC2)nc2ccc(Cl)cn12 (stereo not given),.,.,-[10 µM],-,3.16µM,-[9.22 µM]
Cc1ccc(S(=O)(=O)Cc2ccc(C(=O)N3CCCCCC3)o2)cc1,-,-,-,-,?,-
Cc1ccc(S(=O)(=O)NCc2ccc(C(=O)N3CCCC3)cc2)cc1,-,20µM,.,-,?,-
Cc1cc(C(=O)Nc2sc3c(c2C#N)CCCCC3)cs1,-,?,-,-,?,-
O=C(CO/N=C/c1ccccc1OC(F)F)N1CCc2ccccc21,-,-,-[10 µM],-,16µM,-

# Source: PubChem
